Screens: PubChem BioAssay, National Center for Advancing Translational Sciences (NCATS)
ELG1 genotox: qHTS screen for small molecules that induce genotoxicity in human embryonic kidney (HEK293T) cells expressing luciferase-tagged ELG1. HEK293T ELG1-luciferase reporter, luminescence, 16 h. Potency, µM (titrated, usually from 46 µM), for the others: top-dose activity change, positive = activation, hits mostly activators. 1.3% of 330,000 active; further: % of control where 0% means no effect; nearly all actives have a fitted effect of over 60% in size
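Reporter readout depends on ELG1 protein level, which increases with genetic stress. After 16 hr compound exposure at 37 °C, luciferase activity was quantified using ONE-Glo.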
uPA surface inh: qHTS for Inhibitors of Cell Surface uPA Generation. AID 540303, 2011. Potency, µM (highest dose often 38.3 µM), for the others: at the top dose activity change, negative = inhibition, most hits filed as inhibitors. cell surface uPA generation assay, qHTS. 0.31% of 330,000 active; active means well fitted inhibition curve with a large enough effect; inconclusive means small, poorly fitted or top-dose-only effect; inactive means no such curve, though single readings can be large or run the other way; tested in mouse RAW 264.7 cells; further: on the % scale 0 is the no-effect control and ±100 the full control effect; nearly all actives have a fitted effect of over 55% in size
NPC1 prom act: qHTS Assay for NPC1 Promoter Activators. Potency, µM (highest dose often 9.22 µM), for inactives: top-dose activation, hits mostly activators. Huh7 NPC1 promoter luciferase reporter, 24 h. 2.4% of 320,000 active. AID 485313, 2010; further: % of control where 0% means no effect; nearly all actives have a fitted effect of over 60% in size
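Luminescence from an NPC1 promoter-driven luciferase reporter in stably transfected Huh7 cells was measured after 24 h compound treatment at 37 °C, followed by 10 min ambient incubation with luciferase detection reagent.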
FLuc modulator: qHTS profiling assay for firefly luciferase inhibitor/activator using purifed enzyme and Km concentrations of substrates (counterscreen for miR-21 project). purified FLuc, Km substrates, luminescence inhibition. Potency, µM (series often up to 57.5 µM), for inactives: at the top dose activity change, negative = inhibition, hits mostly inhibitors. 6.9% of 360,000 active. AID 588342, 2011;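 further: plate controls were vehicle for no effect and reference inhibitor for full effect; nearly all actives have a fitted effect of over 55% in size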
Target sequence (P08659 whole entry, looked up): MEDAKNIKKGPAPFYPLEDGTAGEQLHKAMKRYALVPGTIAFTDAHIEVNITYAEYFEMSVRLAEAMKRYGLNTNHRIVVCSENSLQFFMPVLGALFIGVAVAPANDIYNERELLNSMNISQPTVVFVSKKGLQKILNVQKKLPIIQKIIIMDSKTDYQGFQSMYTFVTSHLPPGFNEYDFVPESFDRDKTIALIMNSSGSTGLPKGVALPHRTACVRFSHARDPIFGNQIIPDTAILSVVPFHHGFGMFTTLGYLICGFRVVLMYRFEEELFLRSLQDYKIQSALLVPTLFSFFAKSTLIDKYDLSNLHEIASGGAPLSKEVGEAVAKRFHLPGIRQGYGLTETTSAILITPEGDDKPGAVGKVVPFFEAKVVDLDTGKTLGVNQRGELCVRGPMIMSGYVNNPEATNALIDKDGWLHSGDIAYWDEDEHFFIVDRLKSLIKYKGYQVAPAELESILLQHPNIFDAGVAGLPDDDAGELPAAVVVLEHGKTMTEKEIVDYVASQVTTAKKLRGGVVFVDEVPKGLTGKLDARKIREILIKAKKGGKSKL
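Biochemical qHTS of compounds, final roughly 60 µM downward over six points, against 10 nM purified firefly luciferase using Km concentrations of substrates (10 uM D-luciferin, 10 uM ATP) in Tris acetate pH 7.5 buffer; luminescence output.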
Rab9 promoter act: qHTS Assay for Rab9 Promoter Activators | Huh7 Rab9 promoter-luciferase reporter, luminescence, 24 h | 2.8% of 320,000 active | Potency, µM (titrated, usually from 9.22 µM), for the others: top-dose activation, negative = inhibition, hits mostly activators | AID 485297, 2010; further: % of control where 0% means no effect; nearly all actives have a fitted effect of over 60% in size
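Luminescence from Amplite-detected luciferase (10 minutes, ambient) reports Rab9 promoter activation. Before that, stable Rab9-luciferase Huh7 cells (1500/well, reduced-serum OP-MEM I plus 10% FBS) were exposed to compound for 24 hours at 37C.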
SMN2 splice enh: qHTS Assay for Enhancers of SMN2 Splice Variant Expression. HEK293 SMN2-luciferase splicing reporter, luminescence, 30-36 h. Potency, µM (doses to about 46.1 µM), without a hit: top-dose activity change, positive = activation, most hits filed as activators. 2.8% of 210,000 active. AID 1458, 2008; further: % of control where 0% means no effect; nearly all actives have a fitted effect of over 55% in size
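HEK293 cells carry an SMN2 […]–luciferase reporter in which exon 7 inclusion puts luciferase in frame. Cells were plated 10-12 h before compound addition, then incubated 30-36 h at 37C. ONE-Glo luminescence was read; sodium butyrate at 4.5 mM final served as control.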
The depositor's hits bear a star; ? = inconclusive; · = no result given; ! = not confirmed by another sample; [ ] = dose if it differs, or a comment. A selection: hits, their analogues and other compounds. The true share with any hit is near 7.3%. Unless noted, the call rests on the fitted dose curve; in most records, active means well fitted curve in the direction sought with a large enough effect; inconclusive means small, poorly fitted or top-dose-only effect, or another doubt; inactive means no such curve, though single readings can be large; an effect the other way counts as inactive or inconclusive. Potency means the concentration at half of the fitted maximal effect.

SMILES | ELG1 genotox | uPA surface inh | NPC1 prom act | FLuc modulator | Rab9 promoter act | SMN2 splice enh
Cc1ccc(C(=O)/C=C/Nc2ccc(S(=O)(=O)Nc3cc(C)nc(C)n3)cc2)cc1 | 11% | -1% | -1% | ? | -2% | ·
COc1ccc(N(C)C(=O)c2cc3c(s2)-c2ccccc2OC3)cc1 | · | · | · | ? | · | -24%
O=C(Cc1ccccc1)Nc1ccccc1C(=O)N1CCCCCC1 | -1% | -19% | 4% | -2% | 0% | 6%
CN1C(=O)c2ccccc2Sc2ccc(NC(=O)N3CCN(c4cccc(Cl)c4)CC3)cc21 | · | · | · | -6% | · | ·
COc1ccc2cc(C(=O)NCc3ccc4c(c3)CCN4C(=O)c3ccc(C)cc3)[nH]c2c1 | · | · | · | -11% | · | ·
CC(=O)c1cccc(NC(=O)c2cccc(N3C(=O)c4ccccc4C3=O)c2)c1 | 9% | 7% | 0% | -15% | 2% | ·
CCCCNC(=O)COC(=O)c1c2c(nc3ccccc13)CCC2 | -17% | -5% | -7% | -12% | -1% | ·
Cc1c(NC(=O)c2ncn[nH]2)cccc1-c1nc2ccccc2s1 | 1% | 1% | 19% | 4.3µM* | 22% | 8%
CC(C)Cc1nn2cc(-c3cccc(Br)c3)nc2s1 | · | · | · | 0.43µM* | · | -1%
Cc1ccc(Cl)c(OCC(=O)Nc2cccnc2)c1 | ? | 11% | ? | 15µM* | 8% | ·
CC(C)C[C@H](NC(=O)N1CC(=O)Nc2ccccc21)C(=O)N1CCC(C(=O)O)CC1 | -1% | -10% | -1% | 2% | 0% | ·
Cc1cc(O)ccc1Nc1nc(-c2cccnc2)cs1 | 7% | -6% | ? | 6µM* | 0% | ·
CCOC(=O)CNC(=O)c1ccccc1 | 0% | -2% | -2% | 1% | 8% | -6%
CSc1ccccc1C(=O)Nc1cc(C)cc(C)c1 | 0% | -1% | -1% | ? | -2% | -19%
Cc1ccsc1C(=O)N/N=C/c1ccc2c(c1)OCO2 | 2.3µM* | ? | 0.71µM* | 1.5µM* | 0.63µM* | 2.5µM*
COC(=O)c1[nH]c2ccccc2c1NC(=O)c1ccccc1[N+](=O)[O-] | 2% | 5% | 2% | 0% | -2% | -8%
COc1ccc(OCC(=O)N/N=C2\CCc3ccccc32)cc1 | ? | 4% | 2% | 19µM* | 7% | -5%
O=C(/C=C\c1ccc(-c2cccc([N+](=O)[O-])c2)o1)N1CCOCC1 | ? | 2% | ? | ? | 3.5µM* | ·
CCOC(=O)c1c(C)oc2nc(C)nc(NCCCN3CCN(c4ccc(F)cc4)CC3)c12 | · | · | · | -7% | · | ·
O=C(N/N=C/c1cccc(Oc2ccccc2)c1)c1ccncc1 | -3% | 3% | 1% | ? | 14% | ?
C[C@]12CC[C@@H]3c4ccc(O)cc4C[C@@H](CCCCCCCCCS(=O)CCCC(F)(F)C(F)(F)F)[C@H]3[C@@H]1CC[C@@H]2O (some centres not stated) | · | · | -9%[46.1 µM] | · | -11%[46.1 µM] | ·
O=c1c(-c2cc(O)c(O)c(O)c2)coc2cc(O)c(O)c(O)c12 | · | · | · | · | · | -5%
Cc1ccc(C(=O)Nc2ncc(Cc3ccccc3)s2)o1 | ? | -8% | 1.4µM* | 0.95µM* | 3.2µM* | ·
NC(=O)c1ccccc1N/C=C/C(=O)c1ccc(F)cc1 | ? | -5% | 0.71µM* | 0.76µM* | 1µM* | 18µM*
COc1cc(C(=O)Nc2ccc3c(c2)nc(C)n3C)cc(OC)c1OC | ? | 5.6µM* | -27% | 21µM* | -18% | ·
SMILES | ELG1 genotox | uPA surface inh | NPC1 prom act | FLuc modulator | Rab9 promoter act | SMN2 splice enh
C/C(=N\Nc1nc2ccccc2s1)c1ccc2c(c1)OCO2 | ? | -4% | 27% | 9.5µM* | ? | 18µM*
Cc1cc(N/C=C/C(=O)c2ccc(Br)cc2)no1 | ? | 10% | ? | ? | ? | ?
CCC(=O)Nc1cnc(NC(=O)c2cccc(F)c2)cc1C | ? | 3% | 1.6µM* | 9.5µM* | 0.71µM* | 11µM*
Nc1nc(-c2ccc([N+](=O)[O-])cc2)cs1 | 14% | -1% | 16% | -1% | 29% | ·
CCN(CC(=O)NCc1ccc(F)cc1)C(=O)c1ccc(COc2ccccc2)cc1 | -1% | 1% | ? | 17µM* | ? | ·
Fc1ccc(/C=N/Nc2nc3ccccc3[nH]2)cc1F | 10% | -20% | ? | 12µM* | 29% | 12%
Cc1nc(SCc2ccc(OCCC(C)C)cc2)n[nH]1 | ? | -12% | ? | 21µM* | ? | ?
COC(=O)C1CCN(C(=O)c2cc(-c3ccc(Cl)s3)nc3ccccc23)CC1 | -11% | 1.8µM* | -1% | ? | -5% | ·
O=C(Nc1cc2c3c(c1)CC(=O)N3CCC2)c1ccc(Br)cc1 | 11% | -18% | 0% | 15µM* | 0% | ·
Cc1ccc(CNc2ncnc3c2nc2n3CCCC2)cc1 | · | · | · | 1% | · | ·
Cc1cnc(C(=O)OCC(=O)c2ccc(C3CCCCC3)cc2)cn1 | 6% | 16% | 1% | ? | 0% | ·
COc1ccc(CN(C(=O)c2cc3ccccc3oc2=O)C2CCS(=O)(=O)C2)cc1OC (configuration not stated) | ? | 0% | 4µM* | 19µM* | ? | ?
COc1ccc(-c2csc(NC(=O)c3ccccc3F)n2)cc1 | 8% | 20% | 1% | ? | 5% | ·
Cc1ccc(-c2onc(C)c2C)cc1S(=O)(=O)N1CCN(c2ccccc2F)CC1 | · | · | · | -7% | · | ·
CCCCOc1ccc(C(=O)Nc2ccc(S(=O)(=O)Nc3onc(C)c3C)cc2)cc1 | 0% | · | -7% | 17µM* | -6% | ·
COc1cc(-c2cc(C(=O)Nc3ccc(O)cc3)c3ccccc3n2)cc(OC)c1OC | -10% | 7% | 3% | ? | -8% | ·
CC(=O)c1cccc(NC(=O)C2CCN(S(=O)(=O)c3ccc4c(c3)CCCN4C(C)=O)CC2)c1 | · | · | · | -1% | · | ·
COc1cc(Cl)cc(/C=C/c2ccc3cccc(O)c3n2)c1OC | 13% | 2% | ? | ? | ? | ·
COc1ccc(NC(=O)Nc2nnc(-c3ccco3)s2)cc1 | ? | -12% | 0.89µM* | ? | 1.3µM* | ·
CCCOC(=O)CSc1nnc2ccc3ccccc3n12 | · | · | · | 9.5µM* | · | ·
CCCn1c(C)cc(C(=O)COC(=O)c2ccc(Cl)c(S(=O)(=O)N3CCCC3)c2)c1C | 1% | -5% | -2% | 2.4µM* | -2% | -20%
COC(=O)c1sccc1NC(=O)Nc1cccc(C)c1 | ? | -3% | 2% | 4.8µM* | 2% | ·
Cc1ccc(OCC(=O)NCC(=O)OCc2cc(=O)n3nc(C(C)C)sc3n2)cc1 | · | · | · | -5% | · | ·
N#C/C(=N\Nc1ccccc1)C(=N)N1CCCCC1 | 6.5µM* | -7% | 2µM* | 5.4µM* | ? | 11µM*
Cc1ccc(OC(C)C(=O)N2CCN(CCc3ccncc3)CC2)cc1C (configuration not stated) | · | · | · | -5% | · | ·
Cc1ccccc1CN1CCc2nc(N3CCN(c4ncccn4)CC3)ncc2C1 | · | · | · | 0% | · | ·
Cc1ccc(-c2cc(C(=O)Nc3cc(C(=O)O)ccc3C)c3ccccc3n2)cc1 | 3% | -11% | -1% | 11µM* | -1% | ·
